According to PubChem BioAssay (Tox21):
Results filed as inconclusive are left out. Active and inactive are the calls of the source. Calls follow the shape of the full dose curve.

Test system: thyroid hormone receptor (rat, GH3 cells)
Assay: qHTS assay to identify small molecule agonists of the thyroid receptor (TR) signaling pathway (AID 743066)
Settings: GH3.TRE-Luc cells, TR agonist luciferase, 24 h; series mostly up to 83.9 µM

SMILES	outcome
Cc1ccc(-c2ncc(Cl)cc2-c2ccc(S(C)(=O)=O)cc2)cn1	inactive
CO[C@@]1(NC(=O)CSC[C@@H](N)C(=O)O)C(=O)N2C(C(=O)O)=C(CSc3nnnn3C)CS[C@@H]21	inactive
CCCc1nn(C)c2c(=O)[nH]c(-c3cc(S(=O)(=O)N4CCN(C)CC4)ccc3OCC)nc12	inactive
CCCCN1C=CN(C)C1	inactive
CCN1CCOCC1	inactive
COc1ccccc1OCC1CNC(=O)O1 (stereo unspecified)	inactive
CCCCOCCOC(=O)CCCCCCCCC(=O)OCCOCCCC	inactive
COc1ccnc(CS(=O)c2nc3cc(OC(F)F)ccc3[nH]2)c1OC (stereo unspecified)	inactive
CC[N+](C)(CC)CCOC(=O)C1c2ccccc2Oc2ccccc21	inactive
CC12CCC(C(=O)C1=O)C2(C)C (stereo unspecified)	inactive
CN(C)CCCN(C)CCCN(C)C	inactive
CCCCS(=O)(=O)N[C@@H](Cc1ccc(OCCCCC2CCNCC2)cc1)C(=O)O	inactive
O=C(O)CNC(=O)c1ccc(CO)o1	inactive
C=CCOCC(O)CO (stereo unspecified)	inactive
CC(C)(CCC(=O)O)C(=O)O	inactive
OCCc1ccccn1	inactive
CC1(C)[C@@H]2CC[C@@]1(C)[C@H](O)C2	inactive
CC(=O)c1ccccc1[N+](=O)[O-]	inactive
O=S(=O)(O)c1cccc2ccccc12	inactive
C1CCC2(CCCCO2)OC1	inactive
c1ccc(Cc2ccccc2)cc1	inactive
Cc1ccc(C(=O)c2ccc(CC(=O)O)n2C)cc1	inactive
Cc1cccc(C)c1NC(=O)CC12CCCN1CCC2	inactive
Nc1ccccn1	inactive
CCCCCCCCCCCCSC	inactive
C[C@@H]1CCC[C@H](C)N1	inactive
